# Screening results from PubChem.
# Hits are enriched below; roughly 11% of the tested compounds scored in any of these assays.
# Lmaj promast – Leishmania major promastigote growth inhibition; hit rate 9% among 200,000; inhibition, % at 10 µM; Leishmania major promastigotes, resazurin fluorescence viability; AID 1063; in the data active = inhibition above about 50%;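 also: promastigotes grown with compound for 44 hours at 28 °C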
# Insulin prom inh – TRM-6 insulin promoter activity inhibition; inhibition, % at 2 µM; hit rate 0.9% among 130,000; TRM-6 cells (human fetal islet line), insulin promoter-eGFP reporter, imaging; reporter expression induced with tamoxifen; AID 1273;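 active = inhibition above the mean plus 3 SD, with well images judged a real hit on visual review, cut at about 60% in these data, passing the limit was not always enough; inconclusive = inhibition over the cutoff but images rejected on review; inactive = inhibition not above the cutoff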
# WT yeast gro inh – growth inhibition of WT yeast, mitochondrial fusion screen. mitochondrial fusion phenotypic screen, WT strain. inhibition, % at 10 µM. hit rate 2.1% among 190,000; in the data active = inhibition above about 58%; tested in S. cerevisiae
# Autophagy HCS – autophagy modulation, high-content screen | MEF GFP-LC3 puncta imaging; test concentration mostly 10 µM | hit rate 0.98% among 190,000 | calls only at 10 µM (by protocol);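 active = percentage of spot-positive cells more than 3 SD above its plate mean, without a fluorescence outlier flag or 80% toxicity; inconclusive = no clear call, values can overlap the other calls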;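 also: spot-positive cell cutoff set from DMSO-treated cells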
# Insulin prom up – MIN6 insulin promoter up-regulation; MIN6 insulin promoter-GFP reporter, high-content imaging; hits give high values; z-score at 5 µM; hit rate 0.3% among 190,000;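 active = z-score above 3 at 5 µM with at least 500 cells counted in the well; inconclusive = wells under 500 cells, flagged as cytotoxic or low count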
# * hit, by the source's call; i = inactive; ? = inconclusive; nt = no result given; + = active, no number.
SMILES,Lmaj promast,Insulin prom inh,WT yeast gro inh,Autophagy HCS,Insulin prom up
Cc1cc2nc(Sc3c([N+](=O)[O-])nc(C)n3Cc3ccccc3)[nH]c2cc1C,93.1*,nt,27.8,i,0.04
O=C(Nc1ccc(Cl)c(Cl)c1)N1N=CCC1c1ccccc1 (stereo not given),18.7,-20.0,67.5,i,nt
Fc1cccc(CCN2C(=S)NC[C@@H]2Cc2ccccc2)c1,4.7,nt,66.0*,i,-1.24
O=C(N/N=C/c1cc2c3c(c1O)CCCN3CCC2)c1ccccc1O,100.0*,53.3,4.7,i,?
CCCCOC(=O)c1ccc(NC(C)=O)cc1,-3.9,nt,-18.2,i,-0.78
CCCOc1cc(N(CC)CC)ccc1/C=C(/C#N)c1nc2ccc(C)cc2[nH]1,66.0*,nt,7.1,+,nt
O=C(CNC(=O)c1ccc(F)cc1)N/N=C/c1ccc(O)c([N+](=O)[O-])c1,56.1*,nt,-20.9,i,0.04
Cc1ccc(OCC(=O)NCc2cccs2)c([N+](=O)[O-])n1,3.1,-35.3,2.5,i,-0.54
O=C(CCCOc1ccccc1)Nc1cccc([N+](=O)[O-])c1,3.4,76.9*,4.1,i,-0.8
CCNC(=S)N(Cc1cc2cc(C)ccc2[nH]c1=O)C1CCCC1,35.7,15.4,-16.1,i,nt
Cc1ccc(CNC(=O)C(=O)Nc2nccs2)cc1,-1.4,-25.0,0.7,i,0.92
OCCC1CN(C2CSCCSC2)CCN1Cc1ccccc1 (stereo not given),-1.0,nt,8.9,i,-0.3
CCCOc1ccc(C(O)(CCC)CCN2CCCCC2)cc1 (stereo not given),49.3,-8.1,-21.1,i,-1.32
CC(OC(=O)c1nsc(Cl)c1Cl)C(=O)NC(C)(C)C (stereo not given),-4.5,-140.0,-4.6,i,nt
COc1ccc(C(c2nnnn2CCc2ccccc2)N2CCN(C3CCCC3)CC2)cc1 (stereo not given),98.9*,nt,-8.0,i,0.54
CCOC(=O)c1ccc(N/C(=N\S(=O)(=O)c2ccccc2C)c2ccccc2)cc1,87.8*,-26.7,6.5,i,-0.25
O=C(NCCSCc1ccc(Cl)cc1)c1cccs1,nt,nt,nt,nt,-0.42
Brc1ccc2c(c1)OCCOCCOc1cc(Br)ccc1OCCOCCOCCO2,100.5*,-30.0,79.9*,i,-1.5
N#CC(c1ccc(F)cc1)c1ccc(C(=O)c2ccccc2)cc1 (stereo not given),40.0,-9.4,16.4,i,0.17
Cc1cc(C)n(C(=O)c2ccc([N+](=O)[O-])c(Cl)c2)n1,92.1*,-5.4,-12.1,i,0.1
COc1ccc(CNC(=O)C2CCCN2C)cc1OC (stereo not given),nt,nt,nt,nt,-0.01
CCc1nc(Nc2ccc3c(c2)OCCO3)c2oc3ccccc3c2n1,24.8,85.7*,42.2,i,-2.04
O=C(NCCc1ccccc1)C(c1cccs1)N(C(=O)c1csnn1)C1CC1 (stereo not given),-1.9,nt,13.2,i,-0.4
O=C(/C=C/c1ccc2c(c1)OCO2)N1CCN(c2n[nH]c(=O)[nH]c2=O)CC1,nt,nt,nt,nt,0.7
COc1ccccc1CNC(=O)CSc1ccc(-c2cccs2)nn1,75.0*,-28.6,-0.3,i,1.68
SMILES,Lmaj promast,Insulin prom inh,WT yeast gro inh,Autophagy HCS,Insulin prom up
CN(C)N=Nc1nc2c(c(=O)n(C)c(=O)n2C)n1CC1CO1 (stereo not given),nt,nt,nt,nt,-0.53
COc1ccc(S(=O)(=O)N2CCCN(S(=O)(=O)c3ccc(OC)cc3C)CC2)c(C)c1,-3.2,-73.9,10.6,i,nt
CCn1c(=N)n(CC(=O)c2ccc(OC)cc2)c2ccccc21,94.5*,2.3,11.5,i,0.61
Cc1ccc2nc(NC(=O)CCNS(=O)(=O)c3ccc(Br)s3)sc2c1,97.9*,nt,19.9,+,-0.86
OC(COc1ccc2ccccc2c1Br)Cn1ccnc1 (stereo not given),98.3*,41.4,71.3*,i,-2.22
COc1ccc(CNC(=O)C(=O)NCc2cccnc2)cc1,-10.0,21.1,0.5,i,0.23
O=C1Nc2ccc(Br)cc2/C1=C/C(=O)c1ccc2c(c1)OCO2,nt,nt,nt,nt,-0.62
COc1ccc(N2C(=S)NC(C)(C)CC2(C)c2ccc(OC(C)=O)cc2OC(C)=O)cc1 (stereo not given),2.1,-35.7,-10.0,i,-0.27
CC(NC(=S)Nc1ccccc1Cl)C(c1cccs1)N1CCCC1 (stereo not given),84.2*,-36.0,24.2,i,-0.97
O=C(CSc1nnc(-c2ccco2)c(-c2ccco2)n1)Nc1ccccc1,74.7*,8.7,54.3,i,-0.22
CCc1nc(N(CC)CC)c2oc3ccccc3c2n1,30.9,?,28.3,i,nt
Cc1nc(-c2cccc(NS(=O)(=O)c3cccc4ccccc34)c2)cs1,6.4,7.1,61.9*,i,-0.43
CCOC(=O)/C(=C\c1cccnc1)C(=O)c1cc(C(C)=O)c(Nc2ccccc2)s1,100.2*,-12.9,83.6*,+,-1.27
Cc1c(NC2(C#N)CCCCC2)c(=O)n(-c2ccccc2)n1C,-4.1,-7.3,-16.3,i,0.81
CS(=O)(=O)c1ccc(SCC(=O)NC2CCS(=O)(=O)C2)c([N+](=O)[O-])c1 (stereo not given),-0.7,nt,-2.7,i,0.11
O=C(COC(=O)c1c2c(nc3ccccc13)/C(=C\c1cccs1)CCC2)Nc1ccccc1,28.2,-13.3,4.8,i,-0.45
CCOc1cc(/C=N/NC(N)=S)cc(Br)c1OCc1ccccc1C,100.0*,17.9,54.4,+,0
Cc1cccc(C)c1NC(=S)NC(=O)CCc1ccccc1,93.2*,nt,-1.3,i,0.02
Cc1ccc(C(C(=O)NC2CCCC2)N(C(=O)Cc2cccs2)c2ccc(C)c(C)c2)o1 (stereo not given),19.3,-7.7,63.1*,i,0.16
COc1ccc2cc3cc(C(=O)NCc4ccco4)oc3nc2c1,59.8*,0.0,-7.2,i,-0.64
CN1CCN(S(=O)(=O)c2ccc(N3CCN(S(=O)(=O)/C=C/c4ccccc4)CC3)nc2)CC1,36.2,nt,9.9,i,0.11
CSCCC(NC(=O)/C(=C/c1ccc(F)cc1)NC(C)=O)C(=O)O (stereo not given),-7.5,nt,-27.1,i,-0.01
CCOC(=O)c1cnc2ccc(OCC)cc2c1NCc1ccccc1,98.0*,-69.0,86.5*,i,nt
Cc1nn(C)cc1C(C)NCc1c(C(=O)N2CCCCCCC2)nc2ccc(Cl)cn12 (stereo not given),6.7,nt,7.5,i,-0.42
CCOc1ccc(C(=O)NNC2CC(=O)N(Cc3ccc(Cl)cc3)C2=O)cc1OC (stereo not given),0.4,nt,-6.9,i,0.11
COc1ccc(Cl)cc1NC(=O)C(C)Sc1n[nH]c(N)n1 (stereo not given),8.0,-8.8,7.0,i,0.3
COc1cc(OC)c(OC)cc1/C=C/C(=O)c1ccc(NS(=O)(=O)c2ccc(C)cc2)cc1,61.5*,-37.0,4.2,i,1
CCn1cc(C(=O)OCC(=O)Nc2c(C)cccc2C)c(=O)c2ccc(C)nc21,6.9,-5.6,-13.2,i,0.91
COc1cc(NC(=O)CSc2nc3ccccc3n2-c2ccccc2)c(C)cc1[N+](=O)[O-],54.8*,-7.1,3.7,i,-2.61
